From PubChem BioAssay (NCI)
About 83,000 compounds went through this panel and 20% of them were active in at least one assay; those are over-represented in the sample as a whole.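 Assay: single dose, 48 h. Readout: percent growth (0 = no net growth; negative = cell death). Active: <10.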 A number with no mark means an inactive call. The source made the active and inactive calls.

How the values were obtained:
Experiment in all cases: NCI-60 one-dose screen, 48 h (100 = growth as untreated, 0 = no growth, -100 = all killed)
Settings in all cases: 10 µM unless noted
NCI-H23 lung = test system: NCI-H23 lung
NCI-H226 lung = test system: NCI-H226 lung
NCI-H322M lung = test system: NCI-H322M lung
HOP-62 NSCLC = test system: HOP-62 NSCLC
NCI-H460 lung = test system: NCI-H460 lung
HOP-92 NSCLC = test system: HOP-92 NSCLC
NCI-H522 lung = test system: NCI-H522 lung
A549/ATCC NSCLC = test system: A549/ATCC NSCLC
786-0 renal = test system: 786-0 renal
COLO 205 colon = test system: COLO 205 colon
DU-145 prostate = test system: DU-145 prostate
K-562 leukemia = test system: K-562 leukemia
MALME-3M melanoma = test system: MALME-3M melanoma
MDA-MB-231 breast = test system: MDA-MB-231 breast
RXF 393 renal = test system: RXF 393 renal
SF-268 CNS = test system: SF-268 CNS
SF-295 CNS = test system: SF-295 CNS
SF-539 CNS = test system: SF-539 CNS
UACC-257 melanoma = test system: UACC-257 melanoma
M14 melanoma = test system: M14 melanoma

Row | Compound | growth (NCI-H23 lung) [%] | growth (NCI-H226 lung) [%] | growth (NCI-H322M lung) [%] | growth (HOP-62 NSCLC) [%] | growth (NCI-H460 lung) [%] | growth (HOP-92 NSCLC) | growth (NCI-H522 lung) | growth (A549/ATCC NSCLC) [%] | growth (786-0 renal) [%] | growth (COLO 205 colon) [%] | growth (DU-145 prostate) [%] | growth (K-562 leukemia) [%] | growth (MALME-3M melanoma) [%] | growth (MDA-MB-231 breast) [%] | growth (RXF 393 renal) [%] | growth (SF-268 CNS) [%] | growth (SF-295 CNS) [%] | growth (SF-539 CNS) | growth (UACC-257 melanoma) [%] | growth (M14 melanoma) [%]
1 | C=C(c1ccc(C(=O)O)c(F)c1)c1cc2c(cc1C)C(C)(C)CCC2(C)C | 80 | 82.6 | 101 | 76.4 | 81.5 | 58.4% | 78.1% | 52 | 96.6 | 123 | 108 | 71.9 | 63.6 | 85.7 | 90.9 | 77.9 | 72.8 | 81.1% | 95.8 | 89.4
2 | Cn1cc(-c2nc3c(F)cc4[nH]ncc4c3c3c2CCCC3)c(C(F)(F)F)n1 | 37.7 | 67.3 | 47.6 | 31 | 37.5 | -7.54% (active) | 0.529% (active) | 17.3 | 42.7 | 35.6 | 52.3 | 19.3 | 59.7 | 48.9 | 23 | 47.7 | 49.2 | 27.9% | 53.5 | 30.1
3 | COc1ccc(CNc2ccc3nc(NC(=O)CN4CCCCCC4)sc3c2)cc1 | 71.1 | 80 | 106 | 113 | 94.9 | 77.6% | 70.3% | 80.5 | 104 | 82.4 | 99.2 | 44.6 | 96.3 | 77.7 | 97 | 108 | 83.8 | 102% | 86 | 85.9
4 | C=C1CC[C@@H]2C(C)(C)[C@H](O)CC[C@@]2(C)[C@@H]1COc1ccc2ccc(=O)oc2c1 | 40.7 | 28.5 | 92.4 | 45.9 | 90.5 | 72.4% | 32.8% | 51.5 | 93 | 68.7 | 56.9 | 41.9 | 74.3 | 84 | 101 | 68.3 | 48 | 88.4% | 69.4 | 53.3
5 | CC1=C(Cl)C(=O)c2cc(C)ccc2C1=O | 100 | 86.3 | 94.4 | 105 | 115 | 88.5% | 93% | 101 | 102 | 114 | 115 | 102 | 114 | 103 | 84.9 | 88 | 108 | 116% | 106 | 112
6 | Nc1cc(C(=O)O)cc(-n2c(O)c(C=C3N=c4ccccc4=N3)sc2=S)c1 | 92.6 | 85.4 | 99.2 | 100 | 98 | 81.6% | 92.7% | 104 | 102 | 103 | 111 | 116 | 96.9 | 89.4 | 112 | 97.6 | 101 | 97.3% | 102 | 97.9
7 | Cc1cccc(NC(=O)N/C(N)=N/c2nc3ccccc3s2)c1 | 40.9 | 53.7 | 47.7 | 30.3 | 17.6 | 62.7% | 16% | 45.9 | 38.6 | 16.9 | 34.6 | 18.1 | 50.7 | 58.8 | 26.3 | 54.2 | 49.1 | -3.23% (active) | 55 | 16.5
